Screening results as filed in PubChem.
This is a sample that favours compounds with a hit; in the whole collection about 28% have one here.
CYP2C19 activ – activators of human cytochrome P450 2C19. P33261. activation factor at 5 µM. 96,000 tested, under 10 active. AID 1025. recombinant CYP2C19, luciferin-H EGE luminescence; hits give high values; 0 = fully inhibited enzyme, 1 = untreated enzyme;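 active = activation factor of at least 2 at 5 µM in the primary screen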;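 also: 0 = wells with 2.5 mM tranylcypromine and 1 = vehicle-only wells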
Target sequence (P33261 whole entry, looked up): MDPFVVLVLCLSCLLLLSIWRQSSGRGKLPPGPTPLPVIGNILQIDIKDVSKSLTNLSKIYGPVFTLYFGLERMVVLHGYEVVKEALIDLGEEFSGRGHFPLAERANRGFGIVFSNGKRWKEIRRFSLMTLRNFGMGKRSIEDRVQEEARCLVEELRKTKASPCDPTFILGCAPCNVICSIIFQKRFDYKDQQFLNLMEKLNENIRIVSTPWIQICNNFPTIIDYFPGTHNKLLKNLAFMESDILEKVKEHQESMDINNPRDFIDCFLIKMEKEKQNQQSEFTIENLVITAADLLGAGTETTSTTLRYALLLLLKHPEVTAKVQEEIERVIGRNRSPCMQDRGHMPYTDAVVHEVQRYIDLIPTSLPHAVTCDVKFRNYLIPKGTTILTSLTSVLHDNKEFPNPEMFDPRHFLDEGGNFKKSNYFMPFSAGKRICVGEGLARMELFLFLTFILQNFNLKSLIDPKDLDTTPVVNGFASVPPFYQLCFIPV
CD11b adhes enh – CD11b/CD18-fibrinogen binding enhancement | K562 CD11b/CD18 adhesion to fibrinogen, ATPlite luminescence | activation, % at 10 µM | 0.07% of 93,000 active;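 active = 10 µM primary screen giving 50% or more activity, confirmed by 40% or more on retest at that dose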
CYP2C9 act – CYP2C9 (human) activation | AID 1024 | P11712 | activation factor at 5 µM | recombinant CYP2C9, luciferin-H conversion, luminescence; hits give high values; factor 1 = untreated enzyme, 0 = blocked | 1.4% of 96,000 active;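 active = activation factor of 2 or more for CYP2C9 at a 5 µM dose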;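 also: 0 = sulfaphenazole-blocked wells and 1 = vehicle-only wells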
Mac1 fbg inh – CD11b/CD18-fibrinogen binding inhibition; P05107+P11215; K562 CD11b/CD18 adhesion to fibrinogen, ATPlite luminescence; Mn2+ added to activate the integrin; inhibition, % at 10 µM; 0.54% of 93,000 active; AID 1497;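 active = primary inhibition of 50% or more at 10 µM, then 40% or more on retest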
CYP2C9 inh – human CYP2C9 inhibition | P11712 | CYP2C9 Supersomes, luciferin-H conversion, luminescence | inhibition, % at 5 µM | 20% of 96,000 active;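 active = blocking of liver enzyme CYP2C9 beyond about 50% at 5 µM, limit read from the data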
CYP2C19 inh – inhibitors of human CYP2C19. 21% of 96,000 active. inhibition, % at 5 µM. CYP2C19 Supersomes, luciferin-H EGE luminescence, 30 min. P33261. AID 778;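 active = CYP2C19 inhibition above a set limit at 5 µM in the primary screen, cut at about 50% in these data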;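 also: plate controls were negative control wells for no effect and 2.5 mM tranylcypromine positive control for full effect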
* marks the source's active call; other numbers are inactive results; nt = no result shown.

SMILES	CYP2C19 activ	CD11b adhes enh	CYP2C9 act	Mac1 fbg inh	CYP2C9 inh	CYP2C19 inh
COc1ccccc1N1CCN(Cc2ccc(OC)c(OC)c2OC)CC1	1	0.7	1.5	-16.2	-50.1	4.1
C=C(C)Cn1c(Sc2nc3ccccc3[nH]2)nc2c1c(=O)[nH]c(=O)n2C	0.1	-1.4	0.7	15.0	32.8	87.5*
CCOC(=O)Nc1cc(OC)c(OC)cc1Cc1nccc2cc(OC)c(OC)cc12	0.2	-3.3	0.4	-12.6	62.0*	85.0*
CCCc1cc(=O)n2[nH]c(C)cc2n1	1.1	0.1	1.1	-26.1	-6.8	-6.1
O=C(COc1ccccc1)Nc1cccc2nsnc12	0.5	-2.6	0.8	-5.6	21.5	53.3*
Cc1ccc(CNc2nc(N)c([N+](=O)[O-])c(Nc3cccc(F)c3)n2)cc1	0.5	1.5	0.3	-24.3	65.2*	50.0*
O=C(COC(=O)c1cc(-c2ccco2)nc2ccccc12)NCc1ccccc1	0.7	1.8	0.4	-13.3	61.3*	33.3
Cc1cccc2cc(CN(Cc3ccco3)C(=O)c3ccncc3)c(=O)[nH]c12	0	0.7	0.1	-8.7	94.5*	98.0*
COc1cc(-n2nc(C)c3c2OC(N)=C(C#N)C3c2ccccc2)c(Cl)c(Br)c1O (stereo unspecified)	0	-8.2	0	100.8	98.9*	98.7*
CC1(C)CC(=O)CC(C)(C)N1OC(=O)c1ccccn1	0.7	1.2	0.9	-22.2	11.2	30.5
CCOC(=O)N1CCN(c2nc(C)cc(C(F)(F)F)n2)CC1	0.3	5.9	0.6	-20.0	41.4	65.5*
COc1ccc(CCNC(=O)COC(=O)/C=C/c2ccc(OC)c(OC)c2)cc1	nt	-1.6	nt	9.3	nt	nt
CC(C)n1nnnc1SCC(=O)Nc1ccccc1N1CCOCC1	0.4	1.2	0.6	-5.5	37.5	55.7*
Cc1ccccc1Nc1nc(N)nc(COC(=O)CC2CC3CCC2C3)n1 (stereo unspecified)	nt	8.6	nt	6.0	nt	nt
Cc1ccccc1OCc1nnc(SCC(=O)NCc2ccccc2)n1C	1	1.6	1.4	-10.5	-41.3	0.8
CCOC(=O)C1=C(C)OC(N)=C(C#N)C1c1cc(OC)c2c(c1)OCO2 (stereo unspecified)	0.2	1.2	0.3	6.5	66.5*	83.5*
O=C(Nc1ccc2nn(-c3ccccc3)nc2c1)c1ccc2c(c1)OCCO2	0.4	-7.2	0.4	2.8	55.5*	58.9*
O=[N+]([O-])c1ccc(N2CCCCCC2)c([N+](=O)[O-])c1	0.7	-2.0	1	4.7	0.2	26.7
Cc1cccc2cc(CN(CCCO)C(=O)Nc3ccccc3Cl)c(=O)[nH]c12	0.9	2.5	0.7	3.8	28.9	8.2
O=C(COc1ccc(/C=N/NC(=O)c2cc3ccccc3o2)cc1Br)Nc1ccccc1	0.9	nt	0.6	nt	43.1	11.1
CC(CN1CCCC(C(N)=O)C1)c1ccccc1 (stereo unspecified)	0.9	2.9	1.2	6.5	-23.2	10.2
C=CCNC(=O)CN(c1ccc(F)c(Cl)c1)S(C)(=O)=O	0.4	4.3	0.9	-6.6	7.4	56.8*
O=C(O)c1c(Cl)c(Cl)c(Cl)c(Cl)c1C(=O)N1CCCC1	1	-2.6	1	-7.0	-3.2	-4.4
O=C(CN1CCOCC1)OCCCC1CCCCC1	0.3	nt	0.9	nt	8.3	72.7*
COC(=O)C(C)(C)ONC(=O)Nc1ccccc1	nt	3.2	nt	-7.3	nt	nt
SMILES	CYP2C19 activ	CD11b adhes enh	CYP2C9 act	Mac1 fbg inh	CYP2C9 inh	CYP2C19 inh
COCCNc1oc(-c2ccc(Cl)cc2)nc1C#N	0.2	nt	0.3	nt	73.4*	79.2*
CCCNC(=O)c1ccc2c(c1)ncn2-c1ccccc1OC	1.2	3.1	1.1	-8.4	-10.0	-18.5
CC(C)OC(=O)CSc1nnc(Cc2ccccc2)n1Cc1ccco1	0.3	-3.2	0.5	16.3	49.6	70.6*
Cc1cccc(C)c1NC(=O)C1C2C=CC(C2)C1C(=O)NCc1ccccn1 (stereo unspecified)	1	-2.4	1	-11.2	-1.3	4.0
COc1ccc(OC)c(N2Cc3cc(C)c(C)cc3C2)c1	1	2.9	0.1	-25.2	88.5*	1.6
C=CCNC(=O)COc1ccc(Br)cc1Cl	0.1	-4.2	0.6	5.6	43.3	92.6*
Cc1cc(S(=O)(=O)Nc2nc(CN3CCOCC3)nc3sc4c(c23)CCCC4)ccc1F	0.4	-6.1	0.1	2.1	87.9*	59.8*
NC(=O)Cn1c(=O)n(CCCC(=O)NC2CCN(Cc3ccccc3)CC2)c(=O)c2ccccc21	0.9	-0.5	0.8	-26.8	16.7	7.4
CCOc1ccc(S(=O)(=O)Nc2ccc(S(=O)(=O)N3CCCCC3)cc2)cc1	0.5	1.8	0.1	1.1	86.3*	52.6*
Cc1ccc(C2C(=O)N(C3CCC(C)CC3)CC(=O)N2C2CC2)cc1 (stereo unspecified)	0.9	-4.5	1.9	9.9	-88.6	7.8
FC(F)(F)C(Oc1nc(NC2CCCCC2)nc(N2CCOCC2)n1)C(F)(F)F	0.8	-8.7	0.7	14.3	27.1	15.7
O=C(CSc1nc2ccccc2o1)NC(=O)NCc1ccccc1	0.7	nt	0.7	nt	29.5	28.1
Cc1c(NC(=O)CSc2ccccc2C(=O)Nc2cccnc2)c(=O)n(-c2ccccc2)n1C	1.1	2.6	0.9	-12.9	9.3	-6.2
N#Cc1ccc(COC(=O)CSc2nnc(C3CCCCC3)n2N)cc1	0.8	-2.2	0.9	-7.7	13.4	15.0
CN(CCNC(=O)C1CCN(S(=O)(=O)c2cnc[nH]2)CC1)Cc1ccccc1	0.6	-5.2	0.5	4.6	52.3*	39.7
COC(=O)c1ccc(-c2ccc(CNCC(O)c3ccccc3)o2)cc1 (stereo unspecified)	0.4	nt	0.7	nt	28.2	59.9*
O=C(O)COc1ccc(=O)n(-c2ccccc2)n1	1	-5.0	1	-6.0	-1.6	4.4
Cn1cccc1C(C(=O)NC1CCCCC1)N(C(=O)Cc1cccs1)C1CC1 (stereo unspecified)	0.1	-2.8	0.9	5.9	12.2	91.9*
COc1ccc(C(=O)N2CC3(CC(c4cccc([N+](=O)[O-])c4)=NO3)C[C@H]2C(=O)NCC(N)=O)cc1 (stereo partly specified)	0.9	nt	0.9	nt	14.2	10.9
Cc1ccc(NC(=O)N(CCCN2CCOCC2)Cc2cccnc2)cc1C	0	-1.6	0	-3.4	95.9*	100.4*
COc1cccc(C2C(C(=O)Nc3cccnc3)=C(C)Nc3nnnn32)c1OC (stereo unspecified)	1	-4.0	1	2.7	2.5	0.1
Cc1nnc(NC(=O)C2(c3ccccc3)CCOCC2)s1	0.5	-1.9	0.8	-33.1	18.0	50.4*
